Laboratory results as given in PubChem BioAssay (NCATS).
Inconclusive results are not listed. Active and inactive are the calls of the source. Unless noted, the call rests on the fitted dose curve; in most records, active means well fitted curve in the direction sought with a large enough effect; inconclusive means small, poorly fitted or top-dose-only effect, or another doubt; inactive means no such curve, though single readings can be large; an effect the other way counts as inactive or inconclusive.

What was measured:
[1] = qHTS Assay for Lipid Storage Modulators (AID 1519; calls by dose curve; further: potency means the concentration at half of the fitted maximal effect; on activity change, negative = inhibition: on the % scale 0 is the no-effect control and ±100 the full control effect); details: Drosophila S3 cells, BODIPY lipid droplet/cell ratio, laser cytometry, cells loaded with oleic acid
Method in brief: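 Cells seeded at 5,000 per well were treated with compounds over a concentration series and loaded with oleic acid (400 uM, as added). Lipid droplet fluorescence (488 nm excitation, 500-530 nm channel) was read by laser-scanning cytometry and normalized to 20 uM Triacsin C.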

[2] = target: ATP-dependent 6-phosphofructokinase (Trypanosoma brucei brucei) (UniProt O15648); assay: qHTS Assay to Find Inhibitors of T. brucei phosphofructokinase: hit validation (AID 492961);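 further: luminescence reports ADP formed as PFK phosphorylates fructose-6-phosphate with ATP; on the % scale 0 is the no-effect control and ±100 the full control effect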
ATP-dependent 6-phosphofructokinase (Trypanosoma brucei brucei), sequence (O15648 whole entry, looked up): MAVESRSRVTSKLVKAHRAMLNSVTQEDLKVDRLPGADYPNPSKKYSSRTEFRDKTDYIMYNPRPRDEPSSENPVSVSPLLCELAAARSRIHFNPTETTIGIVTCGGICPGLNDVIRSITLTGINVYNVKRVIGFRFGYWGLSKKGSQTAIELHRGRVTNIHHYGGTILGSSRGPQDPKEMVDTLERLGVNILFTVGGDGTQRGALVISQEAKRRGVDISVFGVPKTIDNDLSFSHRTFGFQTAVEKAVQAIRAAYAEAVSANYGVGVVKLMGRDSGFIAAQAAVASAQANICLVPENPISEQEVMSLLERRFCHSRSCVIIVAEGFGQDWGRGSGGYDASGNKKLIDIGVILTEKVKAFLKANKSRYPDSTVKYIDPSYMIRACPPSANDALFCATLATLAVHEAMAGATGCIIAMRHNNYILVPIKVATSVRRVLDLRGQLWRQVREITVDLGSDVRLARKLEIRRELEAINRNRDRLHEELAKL
Method in brief: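 ADP-Glo luminescence read-out of ADP formed by 1.25 nM PFK from 0.1 mM ATP and 0.5 mM F6P (TEA pH 8.0, 45 min, RT). Compounds titrated; activity normalized to no-enzyme and full-enzyme controls.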

[3] = target: Ubiquitin carboxyl-terminal hydrolase 1 (Homo sapiens) (UniProt O94782); assay: Inhibitors of USP1/UAF1: Pilot qHTS (AID 504865);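 further: rhodamine fluorescence freed from ubiquitin-rhodamine substrate followed over time; top concentration of the series differs between compounds; on the % scale 0 is the no-effect control and ±100 the full control effect; nearly all actives have a fitted effect of over 35% in size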
Ubiquitin carboxyl-terminal hydrolase 1 (Homo sapiens), sequence (O94782 whole entry, looked up): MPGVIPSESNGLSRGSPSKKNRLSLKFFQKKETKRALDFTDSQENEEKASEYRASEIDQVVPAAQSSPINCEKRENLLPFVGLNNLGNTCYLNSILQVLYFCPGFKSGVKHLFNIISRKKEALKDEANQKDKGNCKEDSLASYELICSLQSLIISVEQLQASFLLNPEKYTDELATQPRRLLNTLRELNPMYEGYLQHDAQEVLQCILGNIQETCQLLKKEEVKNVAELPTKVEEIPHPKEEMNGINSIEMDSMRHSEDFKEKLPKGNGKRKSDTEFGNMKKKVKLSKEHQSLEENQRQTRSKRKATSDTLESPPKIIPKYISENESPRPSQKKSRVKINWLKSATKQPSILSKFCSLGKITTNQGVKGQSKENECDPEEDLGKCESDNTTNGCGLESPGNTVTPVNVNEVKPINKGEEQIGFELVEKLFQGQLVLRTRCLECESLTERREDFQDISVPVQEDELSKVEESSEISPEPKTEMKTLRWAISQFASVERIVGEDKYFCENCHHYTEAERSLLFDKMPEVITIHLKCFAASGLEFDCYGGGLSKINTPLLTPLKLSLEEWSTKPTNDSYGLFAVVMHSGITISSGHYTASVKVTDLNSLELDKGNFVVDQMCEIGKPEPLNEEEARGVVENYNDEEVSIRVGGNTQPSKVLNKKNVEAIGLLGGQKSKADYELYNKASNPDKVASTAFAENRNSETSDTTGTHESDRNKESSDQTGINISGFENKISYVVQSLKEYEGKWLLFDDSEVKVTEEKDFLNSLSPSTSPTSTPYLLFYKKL
Method in brief: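 USP1/UAF1 complex at 1 nM preincubated 15 min at room temperature with compound, then Ub-Rho substrate added at 150 nM final. Fluorescence (480/540 nm) read kinetically in 50 mM HEPES pH 7.8, 0.5 mM EDTA, 1 mM TCEP, 0.1 mg/ml BSA, 0.01% Tween-20.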

[4] = target: Luciferin 4-monooxygenase (Photinus pyralis) (UniProt P08659); assay: Biochemical firefly luciferase enzyme assay for NPC (AID 624030);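 further: purified P. pyralis luciferase at 10 nM with luciferin and ATP substrate; 0% = DMSO and -100% = full luciferase inhibition by PTC124 control; nearly all actives have a fitted effect of over 70% in size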
Luciferin 4-monooxygenase (Photinus pyralis), sequence (P08659 whole entry, looked up): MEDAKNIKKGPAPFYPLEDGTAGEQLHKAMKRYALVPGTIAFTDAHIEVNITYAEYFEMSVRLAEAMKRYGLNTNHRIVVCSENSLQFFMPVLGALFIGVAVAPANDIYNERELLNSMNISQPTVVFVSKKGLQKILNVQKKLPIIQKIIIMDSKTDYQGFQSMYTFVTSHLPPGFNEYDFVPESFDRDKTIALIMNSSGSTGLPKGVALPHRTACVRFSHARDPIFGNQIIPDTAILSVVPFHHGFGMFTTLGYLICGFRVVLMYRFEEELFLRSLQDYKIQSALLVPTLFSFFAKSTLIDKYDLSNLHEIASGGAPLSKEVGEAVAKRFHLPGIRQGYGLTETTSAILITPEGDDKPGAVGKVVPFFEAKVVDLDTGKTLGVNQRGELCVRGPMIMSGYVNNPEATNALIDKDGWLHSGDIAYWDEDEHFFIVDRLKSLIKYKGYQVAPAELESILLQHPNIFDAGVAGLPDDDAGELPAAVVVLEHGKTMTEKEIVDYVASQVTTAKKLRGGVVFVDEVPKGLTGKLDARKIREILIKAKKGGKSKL
Method in brief: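 Direct inhibition of firefly luciferase enzyme (10 nM final, 50 mM Tris Acetate) assessed by luminescence within 5 minutes. Percent activity scaled between DMSO and PTC124 positive control, with concentration-effect curves classified by fit quality and response.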

[5] = qHTS profiling for inhibitors of Plasmodium falciparum proliferation (AID 504749); further: potency means the concentration at half of the fitted maximal effect;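 on activity, negative = inhibition: 0% = DMSO vehicle and full inhibition = artemisinin control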; on all read-outs here: nearly all actives have a fitted effect of over 60% in size; details: P. falciparum in erythrocytes, SYBR Green DNA, 72 h; for activity, negative = inhibition: at 28.7 µM (top of the series)
Method in brief: (§1)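 Infected RBCs, 0.3% parasitemia/2.5% Hct final; cpd 72 h, 37 C, 5% CO2; lysis buffer with saponin/triton/SYBR Green I, o/n RT dark; FI 485/535; norm. to artemisinin (0.29 uM) and DMSO.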

[6] = tested on: 3D7; assay: as above; details: P. falciparum in erythrocytes, SYBR Green DNA, 72 h; series mostly up to 12.8 µM
Method in brief: as §1

[7] = tested on: C2A; assay: as above; details: P. falciparum in erythrocytes, SYBR Green DNA, 72 h; series mostly up to 12.8 µM
Method in brief: as §1

[8] = tested on: CP217; assay: as above; details: P. falciparum in erythrocytes, SYBR Green DNA, 72 h; series mostly up to 12.8 µM
Method in brief: as §1

[9] = tested on: CP238; assay: as above; details: P. falciparum in erythrocytes, SYBR Green DNA, 72 h; series mostly up to 12.8 µM
Method in brief: as §1

[10] = tested on: CP262; assay: as above; details: P. falciparum in erythrocytes, SYBR Green DNA, 72 h; series mostly up to 12.8 µM
Method in brief: as §1

[11] = tested on: CP269; assay: as above; details: P. falciparum in erythrocytes, SYBR Green DNA, 72 h; series mostly up to 12.8 µM
Method in brief: as §1

[12] = tested on: CP305; assay: as above; details: P. falciparum in erythrocytes, SYBR Green DNA, 72 h; series mostly up to 12.8 µM
Method in brief: as §1

[13] = tested on: CP325; assay: as above; details: P. falciparum in erythrocytes, SYBR Green DNA, 72 h; series mostly up to 12.8 µM
Method in brief: as §1

[14] = tested on: CP329; assay: as above; details: P. falciparum in erythrocytes, SYBR Green DNA, 72 h; series mostly up to 12.8 µM
Method in brief: as §1

[15] = tested on: DIV30; assay: as above; details: P. falciparum in erythrocytes, SYBR Green DNA, 72 h; series mostly up to 12.8 µM
Method in brief: as §1

[16] = tested on: FAB9; assay: as above; details: P. falciparum in erythrocytes, SYBR Green DNA, 72 h; series mostly up to 12.8 µM
Method in brief: as §1

[17] = tested on: PC49; assay: as above; details: P. falciparum in erythrocytes, SYBR Green DNA, 72 h; series mostly up to 12.8 µM
Method in brief: as §1

[18] = Stat Signaling Pathway (AID 446; active means well fitted curve in either direction with a large enough effect, not every such curve was filed as active;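 further: ME-180 cervical cancer cells given 40 pM IL-6 alongside compound; SIE-controlled beta-lactamase reporter measured as 460/530 nm FRET emission ratio; on the % scale 0 is the no-effect control and ±100 the full control effect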)
Method in brief: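 Reporter line: ME-180 cervical carcinoma, SIE-beta-lactamase. Treatment: compound with 40 pM IL-6, 5 hrs, 37 C, in low-serum OPTI-MEM with 10 mM HEPES pH 7.3. Detection: 460/530 nm fluorescence.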

[19] = target: Mitogen-activated protein kinase 10 (Mus musculus) (UniProt Q61831); assay: JNK3 AlphaScreen Assay (AID 530; active means well fitted curve in either direction with a large enough effect, not every such curve was filed as active;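 further: kinase came from lysate of stimulated human HepG2 cells; signal reports phosphorylation of biotinylated GST-cJun 1-79 at Ser73 with 10 µM ATP; on the % scale 0 is the no-effect control and ±100 the full control effect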)
Method in brief: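 Compound titrations were preincubated 15 minutes at room temperature with substrate, antibody and pre-activated JNK3-containing HepG2 lysate. Reactions were started with 10 uM ATP and stopped with EDTA-containing bead buffer for AlphaScreen detection.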

[20] = target: 3',5'-cyclic-AMP phosphodiesterase 4B (Homo sapiens) (UniProt Q07343); assay: qHTS Assay for Inhibitors of PDE-IV (AID 607; active means well fitted activation curve with a large enough effect in the main read-out, with a control signal flat, not every such curve was filed as active; further: % of control where 0% means no effect)
3',5'-cyclic-AMP phosphodiesterase 4B (Homo sapiens), sequence (Q07343 whole entry, looked up): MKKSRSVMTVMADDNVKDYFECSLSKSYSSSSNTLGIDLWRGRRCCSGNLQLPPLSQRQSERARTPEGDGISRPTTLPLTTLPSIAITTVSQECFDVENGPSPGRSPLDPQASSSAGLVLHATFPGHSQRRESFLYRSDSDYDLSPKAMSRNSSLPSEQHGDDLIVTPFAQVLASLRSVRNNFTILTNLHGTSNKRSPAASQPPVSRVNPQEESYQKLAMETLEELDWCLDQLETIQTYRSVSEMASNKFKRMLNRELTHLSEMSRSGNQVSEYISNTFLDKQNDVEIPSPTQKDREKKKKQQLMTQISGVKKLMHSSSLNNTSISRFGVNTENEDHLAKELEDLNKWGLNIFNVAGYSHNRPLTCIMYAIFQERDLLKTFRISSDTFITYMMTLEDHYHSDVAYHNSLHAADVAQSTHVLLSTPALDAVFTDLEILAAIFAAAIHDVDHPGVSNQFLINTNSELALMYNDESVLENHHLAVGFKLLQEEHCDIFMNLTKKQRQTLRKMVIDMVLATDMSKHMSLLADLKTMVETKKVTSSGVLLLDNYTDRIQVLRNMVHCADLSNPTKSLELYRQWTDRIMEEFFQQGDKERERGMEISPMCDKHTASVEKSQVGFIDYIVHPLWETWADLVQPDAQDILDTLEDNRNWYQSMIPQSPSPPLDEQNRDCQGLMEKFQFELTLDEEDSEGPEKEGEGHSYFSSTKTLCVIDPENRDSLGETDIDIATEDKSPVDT
Method in brief: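 Cell-based read-out of cAMP via a modified cyclic nucleotide-gated channel and membrane potential dye (535/590 nm) in HEK293 cells expressing PDE4 endogenously. Compounds tested up to 22.9 uM final; 100 uM RO 20-1724 reference.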

[21] = measured here: cell count channel max response
[22] = measured here: lipid channel max response

CC(C)C1CCC(C(=O)NC(Cc2ccccc2)C(=O)O)CC1 (stereo not drawn)
inactive: activity change, negative = inhibition ([1]; at 57.5 µM (top of the series)) 5.23% | outcome [2] | Potency [3] | Potency [4] | activity, negative = inhibition ([5]; parasite line A) -12% | activity, negative = inhibition ([5]; parasite line B) 8.36% | Potency [6] | Potency [7] | Potency [8] | Potency [9] | Potency [10] | Potency [11] | Potency [12] | Potency [13] | Potency [14] | Potency [15] | Potency [16] | Potency [17]
10.2%: max response [1, 22]
2.86%: max response [1, 21]

CC1CCC(C(C)C)C(=O)C1 (stereo not drawn)
14.2%: max response [1, 22]
inactive: activity change, negative = inhibition ([1]; at 57.5 µM (top of the series)) 1.11% | outcome [2] | Potency [3] | Potency [4] | activity, negative = inhibition ([5]; parasite line A) 0.527% | activity, negative = inhibition ([5]; parasite line B) 15.7% | Potency [6] | Potency [7] | Potency [8] | Potency [9] | Potency [10] | Potency [11] | Potency [12] | Potency [13] | Potency [14] | Potency [15] | Potency [16] | Potency [17]
11.5%: max response [1, 21]

NC(C(=O)O)[C@@H]1CC(Cl)=NO1 (stereo partly drawn)
active: Potency ([5]; parasite line A) 1.26 µM | Potency ([5]; parasite line B) 2.82 µM | Potency [6] 1 µM | Potency [7] 1.12 µM | Potency [8] 1.12 µM | Potency [9] 2.82 µM | Potency [10] 4.26 µM | Potency [11] 2.69 µM | Potency [12] 1.51 µM | Potency [13] 2.69 µM | Potency [14] 3.01 µM | Potency [15] 3.38 µM | Potency [16] 2.82 µM
16.9%: max response [1, 21]
29%: max response [1, 22]
inactive: activity change, negative = inhibition ([1]; at 57.5 µM (top of the series)) 6.89% | outcome [2] | Potency [3] | Potency [4]

C[C@@H](CN1c2ccccc2Sc2ccccc21)N(C)C
-13.4%: max response [1, 22]
inactive: outcome [18] | Potency [19] | outcome [20] | activity change, negative = inhibition ([1]; at 25.7 µM (top of the series)) -3.2% | Potency [3]
-10.2%: max response [1, 21]

COc1ccc(-c2cc(=O)c3c(O)cc(O)cc3o2)cc1
23.2%: max response [1, 22]
inactive: Potency [19] | outcome [20] | activity change, negative = inhibition ([1]; at 57.5 µM (top of the series)) 14.6% | Potency [3]
4.93%: max response [1, 21]

CC1=C(CCC(=O)O)c2cc3nc(cc4[nH]c(cc5[nH]c(cc1n2)c(C)c5C(C)O)c(C)c4C(C)O)C(C)=C3CCC(=O)O (stereo not drawn)
12.6%: max response [1, 21]
18.6%: max response [1, 22]
inactive: activity change, negative = inhibition ([1]; at 57.5 µM (top of the series)) 3.12% | Potency [3]

OCC1O[C@H](OC2C(CO)O[C@@](O)(CO)C2O)C(O)C(O)C1O (stereo partly drawn)
14.3%: max response [1, 21]
inactive: activity change, negative = inhibition ([1]; at 57.5 µM (top of the series)) 5.94% | outcome [2] | Potency [4] | activity, negative = inhibition ([5]; parasite line A) 9.31% | activity, negative = inhibition ([5]; parasite line B) 4.3% | Potency [6] | Potency [7] | Potency [8] | Potency [9] | Potency [10] | Potency [11] | Potency [12] | Potency [13] | Potency [14] | Potency [15] | Potency [16] | Potency [17]
24%: max response [1, 22]

C/C(=C\CNc1ncnc2nc[nH]c12)CO
3.25%: max response [1, 22]
4.12%: max response [1, 21]
inactive: Potency [19] | outcome [20] | activity change, negative = inhibition ([1]; at 57.5 µM (top of the series)) -1.3%

COc1c(O)cc(O)cc1O
4.87%: max response [1, 22]
inactive: activity change, negative = inhibition ([1]; at 57.5 µM (top of the series)) -1.6% | Potency [3]
3.65%: max response [1, 21]

CC(C)=CCC[C@](C)(O)C1CC=C(C)CC1 (stereo partly drawn)
-2.85%: max response [1, 21]
4.12%: max response [1, 22]
inactive: activity change, negative = inhibition ([1]; at 57.5 µM (top of the series)) 6.04% | outcome [2] | Potency [4] | activity, negative = inhibition ([5]; parasite line A) -5.22% | activity, negative = inhibition ([5]; parasite line B) 7.19% | Potency [6] | Potency [7] | Potency [8] | Potency [9] | Potency [10] | Potency [11] | Potency [12] | Potency [13] | Potency [14] | Potency [15] | Potency [16] | Potency [17]

C[C@@](N)(C(=O)O)c1cccc(CC(=O)O)c1
1.61%: max response [1, 21]
inactive: Potency [19] | outcome [20] | activity change, negative = inhibition ([1]; at 57.5 µM (top of the series)) 1.75% | Potency [3]
3.55%: max response [1, 22]

C/C1=C2N=C(/C=C3N=C(/C(C)=C4\[N-]C(C)(C5N=C1C(C)(CCC(=O)NCC(C)OP(=O)([O-])O[C@H]1C(O)C(n6cnc7cc(C)c(C)cc76)O[C@@H]1CO)C5CC(N)=O)C(C)(CC(N)=O)C4CCC(N)=O)C(C)(CC(N)=O)C\3CCC(N)=O)C(C)(C)C/2CCC(N)=O.[CH2-]C1OC(n2cnc3c(N)ncnc32)C(O)C1O.[Co] (stereo partly drawn)
29.7%: max response [1, 22]
inactive: activity change, negative = inhibition ([1]; at 57.5 µM (top of the series)) 3.3% | outcome [2] | Potency [4] | activity, negative = inhibition ([5]; parasite line A) 4.62% | activity, negative = inhibition ([5]; parasite line B) 4.58% | Potency [6] | Potency [7] | Potency [8] | Potency [9] | Potency [10] | Potency [11] | Potency [12] | Potency [13] | Potency [14] | Potency [15] | Potency [16] | Potency [17]
22.1%: max response [1, 21]

COC(=O)N/N=C/C1=C[N+](=O)c2ccccc2[N+]1=O
17.7%: max response [1, 22]
inactive: activity change, negative = inhibition ([1]; at 57.5 µM (top of the series)) 12.7% | outcome [2] | Potency [3] | Potency [4] | activity, negative = inhibition ([5]; parasite line A) -2.61% | activity, negative = inhibition ([5]; parasite line B) -4.8% | Potency [6] | Potency [7] | Potency [8] | Potency [9] | Potency [10] | Potency [11] | Potency [12] | Potency [13] | Potency [14] | Potency [15] | Potency [16] | Potency [17]
5.74%: max response [1, 21]

COc1cc(C2c3cc4c(cc3C(O[C@@H]3OC5COC(c6cccs6)OC5C(O)C3O)C3COC(=O)C23)OCO4)cc(OC)c1O (stereo partly drawn)
22.3%: max response [1, 21]
-100%: max response [1, 22]
inactive: outcome [2] | Potency [3] | Potency [4]
active: Potency [1] 5.01 µM | Potency ([5]; parasite line A) 1.12 µM | Potency ([5]; parasite line B) 2 µM | Potency [6] 2 µM | Potency [7] 2.24 µM | Potency [8] 2 µM | Potency [9] 2 µM | Potency [10] 8.49 µM | Potency [11] 1.69 µM | Potency [12] 1.69 µM | Potency [13] 4.78 µM | Potency [14] 4.26 µM | Potency [15] 2.13 µM | Potency [16] 2.24 µM | Potency [17] 4.47 µM

CNC1CC(N)[C@H](O)[C@@H](O[C@@H]2OC(CO)C3OC4(OC(C(N)CO)C(O)C(O)C4O)O[C@@H]3[C@H]2O)C1O (stereo partly drawn)
7.53%: max response [1, 22]
3.52%: max response [1, 21]
inactive: activity change, negative = inhibition ([1]; at 57.5 µM (top of the series)) 3.46% | outcome [2] | Potency [3] | Potency [4] | activity, negative = inhibition ([5]; parasite line A) 1.25% | activity, negative = inhibition ([5]; parasite line B) -26.8% | Potency [6] | Potency [7] | Potency [8] | Potency [9] | Potency [10] | Potency [11] | Potency [12] | Potency [13] | Potency [14] | Potency [15] | Potency [16] | Potency [17]
